Assay results from PubChem BioAssay (NCI).
Compounds without any hit were thinned out: in the full panel of roughly 83,000, 20% have a hit.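 Cell lines were cultured in 96-well plates, exposed to a single compound concentration, and assessed for percent growth 48 hours later.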 Unmarked numbers belong to inactive results. Activity calls are given as the source filed them. The calls were made as follows: active = growth percent below 10; inactive = the rest.

Experiments:
Assay in all cases: NCI-60 one-dose screen, 48 h (100 = growth as untreated, 0 = no growth, -100 = all killed)
Conditions in all cases: 10 µM unless noted
[1] = test system: NCI/ADR-RES ovarian
[2] = test system: T-47D breast
[3] = test system: BT-549 breast
[4] = test system: MDA-MB-435 melanoma
[5] = test system: SW-620 colon
[6] = test system: MCF7 breast
[7] = test system: HCC-2998 colon
[8] = test system: KM12 colon
[9] = test system: HCT-116 colon

| SMILES | growth [1] | growth [2] [%] | growth [3] | growth [4] | growth [5] | growth [6] [%] | growth [7] [%] | growth [8] | growth [9] [%] |
| --- | --- | --- | --- | --- | --- | --- | --- | --- | --- |
| CCOC(=O)N1CC1 | 98% | 114 | 109% | 97.1% | 103% | 102 | 150 | 107% |  |
| C1CCC2(CC1)OOCNCOO2 | 101% | 89.8 | 106% | 101% | 103% | 45.7 | 106 | 95.9% |  |
| Cc1ccc(Nc2nc3c(s2)C2=CC[C@@H]4[C@H](CC[C@]5(C)C(=O)CC[C@@H]45)[C@@]2(C)CC3)cc1 | 57.2% | 43.8 | 24.7% | 44.3% | 0.485% (active) | 13.9 | 78.2 | 34.7% |  |
| CN1CC(=O)N(O)C1(C)c1cccnc1 (centres undefined) | 104% | 93.4 | 95.7% | 97.4% | 111% | 98.7 | 98.7 | 108% |  |
| CN(C)CCCOc1ccc2c(c1)c(C(=O)C(=O)NCCO)cn2Cc1ccccc1 | 108% | 95.2 | 98.4% | 103% | 105% | 91.5 | 115 | 104% |  |
| COC(=O)[C@@H](C)C[C@H](Cc1ccccc1)NC(=O)c1nc([C@@H](C[C@H](C(C)C)N(C)C(=O)[C@@H](NC(=O)[C@H]2CC(=O)CCN2C)C(C)C)OC(C)=O)sc1C(C)C | 54.3% | 82.9 | -10.6% (active) | -43.4% (active) | 24.2% | 24.6 | 24.6 | 6.01% (active) |  |
| CC(=O)OC1CCC2C3CCC4=C/C(=N/OC(=O)c5ccc(N(CCCl)CCCl)cc5)CCC4(C)C3CC(C)C12 (centres undefined) | -13.2% (active) | 43.8 | 110% | 78.3% | 83.4% |  | 98.6 | 73.6% | 54.6 |
| COC(=O)[C@@H](C)C[C@H](Cc1cn(C)c2ccccc12)NC(=O)c1csc([C@@H](C[C@H](C(C)C)N(C)C(=O)[C@@H](NC(=O)[C@H]2CCCCN2C)C(C)C)OC(C)=O)n1 | 20.7% | 67.7 | -15.9% (active) | -41.5% (active) | 26.8% | 17.8 | 17.3 | 9.11% (active) |  |
